Experimental data as given in PubChem BioAssay (NCATS).
Inconclusive results are not listed. Active and inactive are the calls of the source. Unless noted, calls come from the whole dose curve.

Experiments:
[1] = qHTS for Inhibitors of the Functional Ribonucleoprotein Complex (vRNP) of Lassa (LASV) Arenavirus: LASV Primary Screen - GLuc reporter signal (AID 1347082; calls by dose curve; tested in HEK293 reporter line; note: nearly all actives have a fitted effect of over 60% in size)
[2] = qHTS for Inhibitors of the Functional Ribonucleoprotein Complex (vRNP) of Lassa (LASV) Arenavirus: Viability assay - alamar blue signal for LASV Primary Screen (AID 1347083; calls by dose curve; tested in HEK293 reporter line; note: nearly all actives have a fitted effect of over 80% in size)
[3] = qHTS for Inhibitors of the Functional Ribonucleoprotein Complex (vRNP) of Lymphocytic Choriomeningitis Arenaviruses (LCMV): Viability assay - alamar blue signal for LCMV Primary Screen (AID 1347085; calls by dose curve; tested in HEK293 reporter line; note: nearly all actives have a fitted effect of over 80% in size)
[4] = molecular target: Nucleoprotein (Lymphocytic choriomeningitis virus (strain Armstrong)) (UniProt P09992); assay: qHTS for Inhibitors of the Functional Ribonucleoprotein Complex (vRNP) of Lymphocytic Choriomeningitis Arenaviruses (LCMV): LCMV Primary Screen - GLuc reporter signal (AID 1347086); note: nearly all actives have a fitted effect of over 70% in size

Measured: Potency
Note: series mostly up to about 57 µM.

Chain of Nucleoprotein (Lymphocytic choriomeningitis virus (strain Armstrong)) (P09992 whole entry, looked up): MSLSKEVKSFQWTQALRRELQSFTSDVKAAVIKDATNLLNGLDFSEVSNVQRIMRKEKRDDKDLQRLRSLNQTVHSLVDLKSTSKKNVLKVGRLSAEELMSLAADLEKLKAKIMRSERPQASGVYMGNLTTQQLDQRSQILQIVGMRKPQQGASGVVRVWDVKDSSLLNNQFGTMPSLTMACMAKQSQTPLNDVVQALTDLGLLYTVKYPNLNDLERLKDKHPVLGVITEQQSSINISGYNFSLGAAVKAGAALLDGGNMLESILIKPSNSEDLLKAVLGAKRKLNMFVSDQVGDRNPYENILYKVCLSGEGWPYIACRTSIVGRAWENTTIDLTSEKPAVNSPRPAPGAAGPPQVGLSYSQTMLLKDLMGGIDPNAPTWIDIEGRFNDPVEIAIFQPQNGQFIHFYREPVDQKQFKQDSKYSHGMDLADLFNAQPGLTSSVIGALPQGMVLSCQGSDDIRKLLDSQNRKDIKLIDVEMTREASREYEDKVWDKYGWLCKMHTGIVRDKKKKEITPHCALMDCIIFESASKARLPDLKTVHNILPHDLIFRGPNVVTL

CC(C)CC(=O)O
inactive: all assays above

CC(C)C[C@H](NC(=O)c1cc2ccccc2s1)C(=O)N1CCN(C(=O)[C@H](CO)NS(=O)(=O)c2ccc(Cl)cc2Cl)CC1
inactive: all assays above

CCOC(=O)[C@H](CCc1ccccc1)N[C@@H](C)C(=O)N1[C@@H](C(=O)O)C[C@H]2CCC[C@@H]21
inactive: all assays above

CCCCCCCCCCOC(C)=O
inactive: all assays above

COc1ccc(C(=O)OC2CC[C@@]3(C)C4CCC5[C@]6(O)C[C@H](O)[C@@]7(O)C(CN8CC(C)CCC8[C@@]7(C)O)[C@]6(O)C[C@@]53O[C@]24O)cc1OC (stereo partly drawn)
inactive: all assays above

C[C@H]1[C@H](C)CC[C@]2(C)CC[C@]3(C)C(=CC(=O)C4[C@@]5(C)CC[C@H](O)C(C)(C)C5CC[C@]43C)[C@H]12 (stereo partly drawn)
inactive: all assays above

C=C1C[C@H](O[C@@H]2O[C@H](CO)[C@@H](O)[C@H](O)[C@H]2O)[C@@H]2[C@H](OC(=O)[C@H]2C)[C@H]2[C@H](C)[C@@H](O)C[C@@H]12
inactive: all assays above

CC1=CCCC(C)(C)C12CCC(C)O2 (stereo not drawn)
inactive: all assays above

CCCCCCCC/C=C/CCCOC(C)=O
inactive: all assays above

COc1cc2c(c(OC)c1OC)-c1c(cc3c(c1OC)OCO3)[C@@H](OC(C)=O)[C@H](C)[C@H](C)C2
inactive: all assays above

CC1=CCC(C(C)C)=CC1
inactive: all assays above

CCCCOC(=O)C(=O)OCCCC
inactive: all assays above

CC1C(c2ccccc2)OC(=O)N1C (stereo not drawn)
inactive: all assays above

COc1cc(C)c(C(=O)Oc2cc(C)c(C(=O)O)c(O)c2C)c(OC)c1C
inactive: all assays above

CCOC(=O)c1c(C)cc(O)cc1O
inactive: all assays above

CC(C)CN(C[C@H](O)[C@H](Cc1ccccc1)NC(=O)O[C@H]1CCOC1)S(=O)(=O)c1ccc(N)cc1
inactive: all assays above

COc1ccc(COC(C)=O)cc1
inactive: all assays above

COC(=O)C1=CO[C@@H](O)[C@@H]2C(CO)=CC[C@@H]12
inactive: all assays above

C[C@@H]1[C@H](C)CC[C@]2(C(=O)O)CC[C@]3(C)C(=CC[C@@H]4[C@@]5(C)C[C@@H](O)[C@H](O)[C@@](C)(CO)[C@H]5CC[C@]43C)[C@@H]12
inactive: all assays above

O=CC(O)C1OC(=O)C(O)C1O (stereo not drawn)
inactive: all assays above

CC(C)CCCCCCCCCCCCC(=O)NCC(=O)NC1C(O)C(O)C(Nc2ncnc3nc[nH]c23)OC1C(O)CO (stereo not drawn)
inactive: all assays above

O=c1oc(-c2ccc(O)c(O)c2)cc2cc(O)cc(O)c12
inactive: all assays above

CC(=O)OC[C@H]1O[C@@H](O[C@H]2C[C@]3(C)C(C[C@@H](O)C4C([C@]5(C)CC[C@@H](C(C)(C)O)O5)CC[C@]43C)[C@@]3(C)CC[C@H](O)C(C)(C)C23)[C@H](O[C@@H]2O[C@@H](C)[C@H](O)[C@@H](O)[C@H]2O)[C@@H](O)[C@@H]1O (stereo partly drawn)
inactive: all assays above

O=C1CCCCCCCCCCCCCCO1
inactive: all assays above

COc1cc(C2C(c3ccccc3)C(c3cc(OC)cc(=O)o3)C2c2ccccc2)oc(=O)c1 (stereo not drawn)
inactive: all assays above

COc1cc2c(c(OC)c1OC)-c1c(cc3c(c1O)OCO3)C[C@@H](C)[C@@H](C)C2
inactive: all assays above

C/C=C(/C)C(=O)O[C@H]1[C@@H](O)c2c(ccc3ccc(=O)oc23)OC1(C)C
inactive: all assays above
